Assay results from PubChem BioAssay AID504895 (National Center for Advancing Translational Sciences (NCATS), 2011).
Results filed as inconclusive are left out. The source made the active and inactive calls. Calls follow the shape of the dose curve; as a rule, active = well fitted curve in the direction sought with a large enough effect; inconclusive = small, poorly fitted or top-dose-only effect, or another doubt; inactive = no such curve, though single readings can be large or run the other way.

Each compound was assayed against Protein phosphatase EYA2 (Homo sapiens) (UniProt O00167) (assay: Inhibitors of Eya2ED: Hit Confirmation in Primary Screen). Conditions: Recombinant Eya2ED, OMFP fluorescence phosphatase assay; series mostly up to 76.9 µM.
Sequence of Protein phosphatase EYA2 (Homo sapiens) (O00167 whole entry, looked up): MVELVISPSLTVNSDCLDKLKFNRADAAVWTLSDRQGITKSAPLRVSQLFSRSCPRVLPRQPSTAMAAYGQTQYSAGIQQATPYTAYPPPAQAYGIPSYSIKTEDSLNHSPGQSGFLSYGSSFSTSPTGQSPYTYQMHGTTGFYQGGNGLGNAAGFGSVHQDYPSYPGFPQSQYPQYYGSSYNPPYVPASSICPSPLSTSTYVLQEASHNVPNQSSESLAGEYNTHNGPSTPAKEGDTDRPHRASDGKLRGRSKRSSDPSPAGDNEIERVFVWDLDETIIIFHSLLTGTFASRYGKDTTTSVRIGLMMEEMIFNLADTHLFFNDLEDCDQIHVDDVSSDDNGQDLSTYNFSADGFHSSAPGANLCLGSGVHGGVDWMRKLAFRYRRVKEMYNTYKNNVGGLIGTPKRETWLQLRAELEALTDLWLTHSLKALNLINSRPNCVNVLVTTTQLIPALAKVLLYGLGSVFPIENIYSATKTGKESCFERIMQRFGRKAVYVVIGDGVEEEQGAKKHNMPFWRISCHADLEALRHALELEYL
Description: The Eya proteins (Eya1-4) were originally identified as essential co-activators of the Six1 transcription factor. […] Knockdown of Six1 decreases cancer cell proliferation and metastases in several different cancer models. […] A fluorescence-based HTS assay has been perfomed against the Molecular Libraries Small Molecule Repository (MLSMR) and has the AID 488837 in this database. After completion of the primary screen, hits were re-ordered and tested again in the primary screen in a 12 point titration. NIH Chemical Genomics Center [NCGC] NIH Molecular Libraries Probe Centers Network [MLPCN] MLPCN Grant: DA030559-01 Assay Submitter (PI): Rui Zhao, University of Colorado, Denver
The Eya2 enzyme was kindly provided by the laboratory of Dr. Rui Zhao. The 3-O-methyl-fluorescein phosphate (OMFP) substrate and all buffer reagents were purchased from Sigma Aldrich. qHTS Assay Setup: 1. Buffer- 50 mM HEPES pH 7.5, 50 mM NaCl, 5 uM MgCl2, 0.05% BSA, 1 mM DTT. 2. OMFP Stock- 10 mM solution prepared in 100% DMSO and stored in single use aliquots at -20C. Assay Procedure- 1. Dispense 1.5 ul per well of Eya2 at 0.2 uM in black medium binding 1536 well Greiner plate 2. Transfer 23 nl of compound and control compound (EGTA) to plate 3. Incubate at ambient for 10 minutes 4. Dispense 1.5 ul per well of OMFP at 50 uM 5. Incubate at ambient for 10 minutes 6. Read on ViewLux using Excitation = 485 nm, Emission = 525 nm

Potency, inactive:
S=C1NC[C@H](CC2CCCCC2)N1CC1CCCCC1
O=C(Cn1cccc(C(F)(F)F)c1=O)c1ccc(Cl)cc1
COc1ccc(-c2nnn(-c3cc(Cl)cc(Cl)c3)c2N)cc1
O=C(c1ccccc1Cl)N1CCN(C(=O)C2CCCO2)CC1 (stereo not given)
COc1ccc(CCc2nc(C)ccc2O)cc1
CCOc1ccc(S(=O)(=O)N2CCN(C(=O)c3sccc3C)CC2)cc1
O=C(C1CCCN(Cc2ccccc2F)C1)N1CCc2ccccc2C1 (stereo not given)
Cc1onc(-c2ccccc2Cl)c1C(=O)OCC(=O)N1CCC(C)CC1
COc1ccc(NC(=O)CNc2cc(S(=O)(=O)N3CCOCC3)ccc2N2CCOCC2)c(OC)c1
N#Cc1ccccc1NC(=O)CSC1=Nc2ccccc2C2CC=NN12 (stereo not given)
CCOc1cc(C)c(Cl)cc1S(=O)(=O)NCc1ccco1
O=C(CCc1nc2ccccc2s1)NCc1ccccc1F
COc1ccc(CCN=C(C)C2=C(O)C(c3ccccc3)OC2=O)cc1OC (stereo not given)
O=C(O)/C=C/C(=O)Nc1ccc2nccnc2c1
CC(C)CN1C(=O)c2ccc(NC(=O)c3ccccc3F)cc2C1=O
CCCOc1ccc(C(=O)OCC(=O)c2c(N)n(C)c(=O)n(C)c2=O)cc1OC
COc1ccc(NC(=O)CSc2nc3[nH]c(=O)[nH]c(=O)c3s2)cc1OC
O=C(CN1C(=O)c2ccccc2S1(=O)=O)Nc1cccc(S(=O)(=O)N2CCOCC2)c1
COc1ccc(CC(=O)Nc2cccnc2)cc1
Cc1cc(C)c(S(=O)(=O)N2CCCCC2CCNC(=O)C(=O)NCCN2CCOCC2)c(C)c1 (stereo not given)
CCOC(=O)CN(C(=O)CN1CCC(n2nnc3cc(C)ccc32)CC1)c1ccccc1
CC[C@]12c3[nH]c4ccccc4c3CCN1C(=O)C(CC(=O)NCCc1ccccn1)C[C@@H]2C(=O)N1CCN(C(=O)c2ccco2)CC1 (stereo not given in full)
NC(=O)C1CCN(CC(=O)Nc2ccc3c(c2)OCCO3)CC1
O=C(NC1CCCCC1)c1cc2nc3c(c(C(F)(F)F)n2n1)CCCC3
O=C(CCCC(=O)N(CC(=O)NC1CCCCC1)c1ccccc1F)Nc1ccccn1
O=S(=O)(Cc1ccccc1Cl)N1CCN(Cc2ccc3c(c2)OCO3)CC1
CCOc1ccccc1N(CC(=O)Nc1cc(OC)ccc1OC)S(C)(=O)=O
Cc1cc(C(=O)N/N=C/C=C/c2ccc3c(c2)OCO3)n[nH]1
Cc1ccc2c(c1)CCCN2C(=O)c1cccs1
CCOc1ccc(S(=O)(=O)NC(C)C(=O)NCc2ccncc2)cc1 (stereo not given)
NC(=O)Nc1ccc(C(=O)OCC(=O)NC2CCCCC2)cc1
Cc1ccc(NC(=O)CC2C(=O)NC3CCCCC3N2C(=O)c2ccc(F)cc2)cc1C (stereo not given)
O=C1/C(=C/c2cccs2)N=C(c2cccs2)N1Nc1ccccc1
CCOC(=O)C1CCCN(Cc2cc(Br)c(OC)cc2OC)C1 (stereo not given)
COC(=O)C1OC(OC2CC[C@]3(C)C(CC[C@@]4(C)[C@@H]3CC=C3[C@@H]5CC(C)(C)CC[C@]5(C(=O)OC5OC(CO)C(O)C(O)C5O)CC[C@]34C)C2(C)C)C(O)C(O)C1O[C@H]1OCC(O)C(O)C1O (stereo not given in full)
COC(=O)/C=C1\NCCNC1=O
Nc1ccccc1-c1nc2ccccc2[nH]1
O=C(COC(=O)c1cccnc1Cl)Nc1cc(S(=O)(=O)N2CCCCCC2)ccc1Cl
COc1ccc2c(c1)[C@H]1[C@H](CO2)[C@H](c2ccccc2)[C@]2(C)C(=O)Nc3ccc(F)cc3C(=O)N12
CC(C)(C)OC(=O)NCCCCCc1nnc(SCc2ccccc2F)o1
